Compound activity from PubChem.
Most compounds without a hit are left out; they make up all but 7.3% or so of the library.
FLuc modulator – qHTS profiling assay for firefly luciferase inhibitor/activator using purifed enzyme and Km concentrations of substrates (counterscreen for miR-21 project); 360,000 tested, 6.9% active; Potency, µM (highest dose often 57.5 µM), inactives show at the highest dose activity change, negative = inhibition, hits mostly inhibitors; AID 588342, 2011; Luciferin 4-monooxygenase (Photinus pyralis), P08659; purified FLuc, Km substrates, luminescence inhibition;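 also: plate controls were vehicle for no effect and reference inhibitor for full effect; nearly all actives have a fitted effect of over 55% in size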
Target sequence (P08659 whole entry, looked up): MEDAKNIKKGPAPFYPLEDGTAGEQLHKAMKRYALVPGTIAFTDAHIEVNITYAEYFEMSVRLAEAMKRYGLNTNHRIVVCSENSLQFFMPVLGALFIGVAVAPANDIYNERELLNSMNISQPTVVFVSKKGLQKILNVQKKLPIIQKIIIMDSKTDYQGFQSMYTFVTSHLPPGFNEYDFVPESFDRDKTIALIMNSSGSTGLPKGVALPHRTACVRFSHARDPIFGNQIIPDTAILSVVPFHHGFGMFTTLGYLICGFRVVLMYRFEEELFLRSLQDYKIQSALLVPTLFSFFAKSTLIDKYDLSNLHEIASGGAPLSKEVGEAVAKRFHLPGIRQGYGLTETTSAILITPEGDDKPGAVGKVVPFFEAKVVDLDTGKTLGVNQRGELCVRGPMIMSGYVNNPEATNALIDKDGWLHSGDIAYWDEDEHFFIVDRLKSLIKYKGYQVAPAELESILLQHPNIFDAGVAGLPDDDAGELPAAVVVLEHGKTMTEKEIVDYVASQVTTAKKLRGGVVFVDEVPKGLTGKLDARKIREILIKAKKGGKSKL
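Purified P. pyralis luciferase (10nM final) with 10uM D-luciferin and 10uM ATP (Km levels) in 50mM Tris acetate pH 7.5, 10mM Mg acetate, 0.01% Tween-20, 0.05% BSA; qHTS 6-point titration, ~60 µM downward; luminescence read.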
Luc counter – Counterscreen for Luciferase (Kinase-Glo TM) Inhibition; Kinase-Glo luciferase, ATP luminescence, 8 min; Potency, µM (top dose mostly 38.3 µM), inactives show at the highest dose activity change, negative = inhibition, actives largely listed as inhibitors; 200,000 tested, 0.28% active; also: % is scaled to controls: 0 for no effect and ±100 for the full control effect; nearly all actives have a fitted effect of over 60% in size
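Substrate mix (final 50 mM imidazole pH 7.2, 50 mM KCl, 7 mM MgCl2, 10 uM ATP, 0.01% Tween 20, 0.05% BSA) plus pin-tool compound, then Kinase-Glo detection mix; 8 min ambient, luminescence read.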
SMN2 splice enh – qHTS Assay for Enhancers of SMN2 Splice Variant Expression. HEK293 SMN2-luciferase splicing reporter, luminescence, 30-36 h. Potency, µM (series often up to 46.1 µM), for the others: at the top dose activity change, positive = activation, hits mostly activators. 210,000 tested, 2.8% active; also: % of control where 0% means no effect; nearly all actives have a fitted effect of over 55% in size
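HEK293 cells carry an SMN2 […]–luciferase reporter in which exon 7 inclusion puts luciferase in frame. Cells were plated 10-12 h before compound addition, then incubated 30-36 h at 37C. ONE-Glo luminescence was read; sodium butyrate at 4.5 mM final served as control.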
ELG1 genotoxic – qHTS screen for small molecules that induce genotoxicity in human embryonic kidney (HEK293T) cells expressing luciferase-tagged ELG1 | HEK293T ELG1-luciferase reporter, luminescence, 16 h | AID 504466, 2011 | 330,000 tested, 1.3% active | Potency, µM (titrated, usually from 46 µM), inactives show top-dose activity change, positive = activation, most hits filed as activators; also: % of control where 0% means no effect; nearly all actives have a fitted effect of over 60% in size
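Luminescence read-out: rising ELG1-luciferase signal, reflecting elevated ELG1 protein under genetic stress, flags genotoxic compounds. Cells were treated for 16 hr at 37 °C before ONE-Glo detection.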
Rab9 promoter act – qHTS Assay for Rab9 Promoter Activators; 320,000 tested, 2.8% active; Potency, µM (titrated, usually from 9.22 µM), inactives show top-dose activation, negative = inhibition, usual class: activators; Huh7 Rab9 promoter-luciferase reporter, luminescence, 24 h; AID 485297, 2010; also: % of control where 0% means no effect; nearly all actives have a fitted effect of over 60% in size
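Quantitative HTS format; Huh7 Rab9-luciferase reporter cells (1500/well) receive compound 2 h post-plating, incubate 24 h at 37 °C, then get luciferase reagent for 10 min before luminescence reading.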
NPC1 promoter act – qHTS Assay for NPC1 Promoter Activators | Potency, µM (doses to about 9.22 µM), for inactives: top-dose activation, hits mostly activators | AID 485313, 2010 | 320,000 tested, 2.4% active | Huh7 NPC1 promoter luciferase reporter, 24 h; also: % of control where 0% means no effect; nearly all actives have a fitted effect of over 60% in size
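Huh7 cells stably carrying NPC1 promoter–luciferase, plated in Opti-MEM with 10% FBS for 2 h, were exposed to compound in DMSO for 24 h at 37 °C; luciferase reagent was added for 10 min and luminescence read.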
* marks the source's active call; other numbers are inactive results; ? = inconclusive; . = no result given; [ ] = dose if it differs, or a comment. Calls follow the shape of the dose curve; as a rule, active = well fitted curve in the direction sought with a large enough effect; inconclusive = small, poorly fitted or top-dose-only effect, or another doubt; inactive = no such curve, though single readings can be large; an effect the other way counts as inactive or inconclusive. Potency is read from the fitted curve at half-maximal effect.

SMILES	FLuc modulator	Luc counter	SMN2 splice enh	ELG1 genotoxic	Rab9 promoter act	NPC1 promoter act
N#CC1(c2ccccc2)CCCN1C(=O)c1ccco1 (stereo unspecified)	3%	15%	-13%	1%	-1%	-2%
CCOC(=O)N1CCN(C(=O)C2CCC(CNS(=O)(=O)c3ccc(Cl)cc3)CC2)CC1 (stereo unspecified)	1%	-1%	-36%	-5%	-9%	-3%
O=C(c1ccc2c(c1)OCCO2)N1CCN(c2ccccn2)CC1	6%	.	.	1%	-5%	0%
CCN1CCN(C(=O)c2nn(-c3ccc(C)cc3)c(=O)c3c2c2ccccc2n3C)CC1	4%	0%	25µM*	7%	1%	6%
CCCCOC(=O)c1ccc(NC(C)=O)cc1	?	5%	15%	3%	1%	19%
CC1CC(C)(C)NC(=S)N1CC(=O)N1CCN(Cc2ccc3c(c2)OCO3)CC1 (stereo unspecified)	-1%	-1%	-19%	-1%	1%	-2%
CCOc1ccc2nc(NS(=O)(=O)Cc3ccccc3)sc2c1	27µM*	1%	5%	21µM*	12%	-20%
CCOC(=O)N1CCN(S(=O)(=O)c2ccc(OC)c(Br)c2)CC1	1%	.	.	1%	2%	4%
O=c1c2ccccc2nnn1CSc1ccc2c(c1)OCCO2	9.5µM*	-6%	7.1µM*	18%	1.8µM*	1.6µM*
N#Cc1ccsc1NC(=O)COC(=O)c1ccc(NC(N)=O)cc1	5.4µM*	-2%	13µM*	21µM*	?	1.1µM*
CC(=O)OCC(=O)Nc1ccc(SC(F)F)cc1	?	-3%	21%	0%	5%	-2%
COc1cc(/C=N/NC(=O)c2cncc(Br)c2)ccc1OC(=O)c1ccc2c(c1)OCO2	0%	-2%	10%	7%	.	1%
O=C(c1cc(-c2cccs2)nc2ccccc12)N1CCN(c2ccccc2O)CC1	21µM*	6%	-66%	-10%	18%	5%
Fc1ccc(-c2cn3cc(C(F)(F)F)cc(Cl)c3n2)cc1	1.7µM*	-6%	13µM*	?	4.5µM*	?
O=C(COC(=O)c1ccco1)Nc1ccc2c(c1)OCO2	?	-11%	12%	0%	-1%	-1%
Cc1sc2ncnc(N/N=C/c3ccccc3O)c2c1C	21µM*	-2%	-81%	?	-12%	6%
CCOC(=O)c1ccc(NC(=O)c2oc3ccc4c(c3c2C)C(=O)CC(C)(CC)O4)cc1 (stereo unspecified)	-16%	.	5%	.	.	.
Cc1ccc(Cl)cc1N1CCN(C(=O)CCSCc2ccccc2F)CC1	1%	.	.	.	.	.
Cc1cc(C(=O)N/N=C/c2cccc3ccccc23)c(C)o1	19µM*	.	.	?	19%	13%
CC(C)n1cnc2cc(NCc3ccccn3)ccc21	24µM*	-5%	18µM*	?	?	1.8µM*
COc1ccccc1NC(=O)Cn1nnc(C(=O)Nc2ccccc2)c1N	-3%	2%	-18%	-8%	-4%	2%
Cc1nc(-c2nc(-c3c(C(=O)NNC(=O)c4ccc(Cl)cc4)noc3C)cs2)cs1	-19%	.	.	-2%	-3%	-3%
O=C(Nc1ccccc1)N1CCn2c1nc1ccccc12	?	3%	?	2%	-5%	7%
Cc1ccc(C(=O)N/N=C\c2ccncc2)s1	?	.	.	?	22%	21%
CNC(=O)COC(=O)c1cccnc1SC	1%	-3%	-7%	0%	-1%	1%
SMILES	FLuc modulator	Luc counter	SMN2 splice enh	ELG1 genotoxic	Rab9 promoter act	NPC1 promoter act
CC(C)NS(=O)(=O)c1ccc(Oc2ncc(C(F)(F)F)cc2Cl)cc1	4%	0%	-40%	-5%	0%	-2%
O=C(O)c1cccc(NC2=Nc3cccc4cccc2c34)c1	0.48µM*	.	.	7.3µM*	?	0.45µM*
Cc1c(C(=O)Nc2cccnc2Cl)oc2ccccc12	?	.	.	?	3.2µM*	2.5µM*
COc1ccc2nc(NC(=O)Nc3ccccc3OC)sc2c1	0.95µM*	.	.	?	0.63µM*	?
Cc1cc(C(=O)NC2Cc3ccccc3C2)c(C)o1	21µM*	.	.	?	3.2µM*	2.5µM*
Cc1ccc(N2CN=C(c3ccccc3)NC2=S)cc1	9.5µM*	-4%	27%	15µM*	?	?
Cc1ccc(S(=O)(=O)N2[C@@H](c3ccc(C#N)cc3)C(C(=O)O)=C[C@H]2C(C)(C)C)cc1	.	.	.	-1%	.	.
c1ccc(COc2ccc(OCCCn3cncn3)cc2)cc1	4.3µM*	0%	10µM*	4.1µM*	2.5µM*	1.6µM*
O=C(NNC(=O)c1ccc2ccccc2c1O)c1cccs1	27µM*	.	.	8%	15%	12%
COc1ccc(/C=N/Nc2nc(N)cc(Cl)n2)cc1OC	17µM*	-5%	14%	2%	24%	16%
CCN(CC)c1ccc(NC(=O)/C=C\c2ccccc2Cl)cc1	2.7µM*	6%	?	7.3µM*	27%	26%
CCOc1cccc2cc(-c3csc(NC(=O)CCC(=O)NCCCN4CCC(C)CC4)n3)c(=O)oc12	17µM*	-3%	8.9µM*	10µM*	4µM*	27%
Cc1nc(-c2ccccc2)sc1C(=O)NN	4%	-4%	-32%	-9%	-10%	-5%
COc1ccc(NC(=O)c2scc(S(=O)(=O)C(C)C)c2N)cc1	6µM*	.	.	?	1.1µM*	2.5µM*
Cc1cccc(C(=O)NNc2ncnc3c2cnn3C)c1	-3%	3%	-2%	-8%	-4%	0%
N#Cc1c(NC(=O)c2ccncc2)sc2c1CCC2	13µM*	0%	?	20%	18%	14%
COc1cccc2sc(N(C)c3ccccc3)nc12	0.85µM*	-10%	8.9µM*	1.6µM*	0.5µM*	1.3µM*
N/C(=N\OC(=O)c1csnn1)c1ccc(C(F)(F)F)cc1	19µM*	.	.	13%	?	?
O=C(CSc1nc(-c2ccc(F)cc2)nc2ccc(F)cc12)Nc1cccc(C(=O)O)c1	?	0%	-11%	0%	-5%	-2%
Cc1ccc(OC(=O)c2ccc3nc(C)sc3c2)cc1	2.4µM*	2%	14µM*	2.9µM*	0.63µM*	0.79µM*
CC(C)(C)CC(=O)Nc1ccc(-c2cn3cccnc3n2)cc1	9.5µM*	.	.	?	?	2.8µM*
O=C(N/N=C/c1cccnc1)c1cc2c(ccc3ccccc32)o1	?	1%	-13%	3%	2%	-5%
CCOC(=O)c1ccc(-c2nnc(-c3ccc(Cl)cc3Cl)o2)cc1	3%	3%	3.5µM*	16%	0.5µM*	0.63µM*
Cc1ccccc1NC(=O)Cc1cccs1	4%	.	.	3%	-4%	2%
COc1ccc(-c2nc(SCC(=O)NC3CCCC3)c(-c3ccc(F)cc3)[nH]2)cc1OC	?	.	3%	.	.	.
COc1ccc(/C=N/Nc2ccc([N+](=O)[O-])cc2)cc1O	7.6µM*	.	.	12µM*	?	18%
O=C(Nc1nc2ccccc2[nH]1)c1cccc(Br)c1	2.4µM*	.	.	2.1µM*	3.5µM*	?
